Results published in PubChem BioAssay (NCATS).
Results filed as inconclusive are left out. Where a call stands in place of a potency, no number is given. Values without a mark were called inactive. Activity calls are given as the source filed them. Calls come from the whole dose curve; as a rule, active = well fitted inhibition curve with a large enough effect; inconclusive = small, poorly fitted or top-dose-only effect, or effect the other way; inactive = flat fitted curve, though single readings scatter.

target: ATP-dependent 6-phosphofructokinase (Trypanosoma brucei brucei) (UniProt O15648); assay: qHTS Validation Assay to Find Inhibitors of T. brucei phosphofructokinase (AID 485368); conditions: T. brucei PFK enzyme assay, qHTS 7-point titration; series mostly up to 57.5 µM; activity change, negative = inhibition: at the top concentration
Sequence (O15648 whole entry, looked up): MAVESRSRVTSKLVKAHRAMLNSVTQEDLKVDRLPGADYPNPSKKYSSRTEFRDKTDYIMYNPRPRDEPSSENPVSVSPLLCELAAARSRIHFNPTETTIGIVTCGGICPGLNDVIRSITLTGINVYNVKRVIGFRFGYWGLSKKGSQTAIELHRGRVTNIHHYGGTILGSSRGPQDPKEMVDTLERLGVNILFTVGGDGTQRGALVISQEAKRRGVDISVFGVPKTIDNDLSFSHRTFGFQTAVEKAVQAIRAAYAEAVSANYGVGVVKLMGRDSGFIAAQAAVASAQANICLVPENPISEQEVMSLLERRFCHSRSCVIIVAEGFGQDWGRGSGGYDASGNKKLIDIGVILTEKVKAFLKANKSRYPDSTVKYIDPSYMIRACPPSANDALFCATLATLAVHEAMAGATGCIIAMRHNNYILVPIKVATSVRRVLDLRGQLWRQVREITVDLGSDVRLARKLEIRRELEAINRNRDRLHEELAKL
From the text: NIH Molecular Libraries Probe Production Network [MLPCN]
NIH Chemical Genomics Center [NCGC]
PI Name: Malcolm Walkinshaw, University of Edinburgh
Various species of the protozoan family Trypanosomatidae are responsible for a range of serious human diseases in tropical and subtropical areas of the world. […] Many of the disorders caused by trypanosomatids are fatal if left untreated, but most currently used drugs are inefficient and toxic.
Oxidative metabolism involving the mitochondrial tricarboxylic acid cycle and oxidative phosphorylation are repressed in these parasites, and recent RNA interference (RNAi) experiments have shown that even partial depletion of certain individual glycolytic enzymes can lead to the death of cultured parasites. One such glycolytic enzyme, phosphofructokinase (PFK), catalyzes the formation of fructose-1,6-bisphosphate (F1,6BP) and ADP from fructose-6-phosphate (F6P) and ATP, and in many metabolic circumstances makes an important contribution to the control of flux through the glycolytic pathway. As a specific glycolytic target, PFK is particularly attractive as it catalyzes the first irreversible step in glycolysis, and structural and kinetic studies have shown very substantial and essential differences from corresponding host enzymes, allowing for the discovery of parasite-selective inhibitors.
The goal of this screen is to find small-molecule inhibitors of T. brucei PFK using a biochemical assay that measures PFK activity as a function of ADP production. A luminescence-based assay for T. brucei PFK activity has been developed which uses luciferase to detect production of ADP. Traditional luciferase-based nucleotide detection reagents rely on ATP production as a direct substrate for the luciferase reaction; however, PFK catalyzes the transfer of a phosphate from ATP to F6P, resulting in the net depletion of ATP. To directly measure the ADP product of the PFK reaction, we used the ADP-Glo detection kit (Promega), which utilizes two separate reactions to 1) deplete all remaining uncatalyzed ATP and 2) convert all remaining ADP to ATP, which is then detected through a traditional luciferase-coupled reaction. Compounds were screened as a concentration-titration series that ranged from 57 uM to 0.7 nM.
NCGC Assay Protocol Summary:
Substrate buffer was dispensed into white, solid 1536-well plates at 3uL/well in 0.1M triethanolamine (TEA) buffer, pH 8.0, containing final concentrations of 5 mM MgCl2, 0.01% Tween20, 0.5 mM fructose-6-phosphate (F6P) and 0.1mM ATP. Then, 23 nL of compounds or DMSO were delivered to each well using a pin tool. One uL T. brucei PFK (0.1M TEA, 0.01% Tween20, 0.1% bovine serum albumin (BSA) and 1.25nM PFK, final concentrations) was then dispensed, and plates were incubated at room temperature for 45 min. The luminescent detection reagent, ADP-Glo (Promega), was then added in two steps: the first reagent, ADP-Glo (which converts remaining uncatalyzed ATP), was added at 2.5uL/well and incubated for ten minutes at room temperature, and the second component, Kinase Detection reagent (which converts ADP to ATP as a substrate for luciferase-based luminescence), was added immediately after at 5uL/well, followed by one final ten minute room temperature incubation. The plates were measured on a ViewLux plate reader for luminescent signal using a clear filter with a one second exposure. The %Activity was determined from the corrected luminescence values. As no specific T. brucei PFK inhibitors have been identified in the literature, 1x (1.25nM) and 0x PFK enzyme controls (untreated) were included to normalize %Activity of identified inhibitors; 0x enzyme values corresponded to 100%Activity (full inhibition), while 1x PFK enzyme values were used to normalize 0%Activity (no inhibition).
Concentration-response curves were fitted to the signals arising from the resulting luminescence. […]
Potency is the fitted concentration of half-maximal effect.

| SMILES | outcome | activity change, negative = inhibition [%] | Potency |
| --- | --- | --- | --- |
| CNCCC=C1c2ccccc2CCc2ccccc21 | inactive | – | – |
| CC1(C)CCC(NC(=O)[C@@H](N)CCC(=O)O)CC1 | inactive | – | – |
| CC(CCc1ccccc1)NCC(O)c1ccc(O)c(C(N)=O)c1 (stereo not given) | inactive | – | – |
| CC[C@H](C)C(=O)O[C@H]1CCC=C2C=C[C@H](C)[C@H](CC[C@@H]3C[C@@H](O)CC(=O)O3)[C@H]21 | inactive | – | – |
| CC(=O)O[C@H]1C[C@@H]2CC[C@@H]3[C@H](CC[C@@]4(C)[C@H]3C[C@H]([N+]3(C)CCCCC3)[C@@H]4OC(C)=O)[C@@]2(C)C[C@@H]1[N+]1(C)CCCCC1 | inactive | – | – |
| N[C@H](CO)C(=O)O | inactive | – | – |
| O=C(O)c1cc2cc(Cc3cccnc3)ccc2o1 | inactive | – | – |
| O=C1CCC(c2ccc(-n3ccnc3)cc2)=NN1 | – | -9.7 | – |
| COc1cc(NS(C)(=O)=O)ccc1Nc1c2ccccc2nc2ccccc12 | inactive | – | – |
| C[N+]1(CCCCC[N+]2(C)CCCC2)CCCC1 | inactive | – | – |
| COC(=O)[C@H]1[C@H]2C[C@H]3c4[nH]c5ccccc5c4CCN3C[C@H]2CC[C@@H]1O | inactive | – | – |
| C[C@]12CC[C@@H]3c4ccc(O)cc4CC[C@H]3[C@@H]1CC[C@@H]2O | inactive | – | – |
| CCC(NC(C)C)C(O)c1ccc(O)c(O)c1 (stereo not given) | inactive | – | – |
| Oc1ccc(O)cc1 | – | – | 10.7 µM (active) |
| N[C@@H](Cc1cnc[nH]1)C(=O)O | inactive | – | – |
